Common to all, as to experiment: NCI-60 one-dose screen, 48 h (100 = growth as untreated, 0 = no growth, -100 = all killed)
What all share (conditions): 10 µM unless noted

For test [1], the system named is T-47D breast.
Test [2] deals with BT-549 breast.
In test [3] the test system is MDA-MB-435 melanoma.
In test [4] the test system is SW-620 colon.
The test system of test [5] is MCF7 breast.
Test [6] concerns HCT-116 colon.
Test [7] concerns HCC-2998 colon.
For test [8], the system named is KM12 colon.

SMILES strings stand for the structures. This is part of a sample that, as a whole, favours compounds with a hit. Of some 83,000 tested, about 20% had one in any assay.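 Negative percent growth values reflect cell death: -40 means 40% of the cells present at the start died, and -100 means all died.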 Values without a mark were called inactive. Active and inactive are the calls of the source. Rule for the calls: active = growth percent below 10; inactive = the rest.

For `CC(=O)CC(c1cccs1)c1c(-c2ccccc2)[nH]c2ccccc12` (stereo not given), the growth in test [1] is 84.6%; in test [2] it was 105%; in test [3] it was 98%; in test [4], 90.4%; in test [5], 92.2%; in test [6], 89.9%. For the same compound, the growth in test [7] was 97.8%; in test [8] it was 94.3%.

Take `COc1ccc(/C=C2\Oc3cc(OCCN4CCC(Cc5ccccc5)CC4)ccc3C2=O)cc1OC`: the growth is 60.7% in test [1]; 64.2% in test [2]; 76.5% in test [3]; 40.8% in test [4]; 49.2% in test [5]; 49% in test [6]. In addition, the growth was -2.67% (active) in test [7] and 68.2% in test [8].

Turning to `O=C(Cc1ccc(F)c(Cl)c1)Nc1cc(C2(C(F)(F)F)CC2)nn1Cc1ccccc1`, the growth in test [1] was 64.9%; in test [2], 77.7%; in test [3] it was 87.8%; in test [4], 82.7%; in test [5], 81%; in test [6] it was 60.4%. Further, the growth in test [7] was 104%; in test [8], 85.5%.

Consider `CCOC(=O)/C=C1\S/C(=N\Nc2ccc([N+](=O)[O-])cc2[N+](=O)[O-])N(Cc2ccccc2)C1=O`, for which the growth in test [1] was 56%; in test [2], 109%; in test [3] it was 98.2%; in test [4] it was 70.9%; in test [5] it was 72.8%; in test [6], 75.3%. Further, the growth in test [7] was 93%; in test [8], 97.5%.

In the case of `N#Cc1c(-c2ccccc2)nc(SCC(=O)Nc2nc(-c3ccc(Cl)cc3)cs2)[nH]c1=O`, the growth in test [1] was 81.8%; in test [2], 93.6%; in test [3], 99.6%; in test [4] it was 113%; in test [5], 91.7%; in test [6], 81.8%. In addition, the growth in test [7] is 81.5%; in test [8], 103%.

With `Cc1nc2ccccc2c(/C=C/c2ccc(Cl)cc2)c1C(=O)/C=C/c1ccc(C(F)(F)F)cc1`, the growth was -18.2% (active) in test [1]; -51.7% (active) in test [2]; -95.4% (active) in test [3]; -57.5% (active) in test [4]; -29.6% (active) in test [5]; -53.6% (active) in test [6]. For the same compound, the growth is -81.3% (active) in test [7] and -74.1% (active) in test [8].

For `CCCCCCNC(=O)Oc1ccc(/C(=C(\C)c2ccc(Cl)cc2)c2ccc(OCCN(CC)CC)cc2)cc1`, the growth in test [1] was 39.7%; in test [2], 82.7%; in test [3], 65%; in test [4] it was 18.2%; in test [5], 24.6%; in test [6], 29.6%. Moreover, the growth is 78.7% in test [7] and 44.6% in test [8].

Regarding `NCCCNc1nc2ccccc2c2c(=O)c3cc(C(F)(F)F)ccc3sc12`, the growth in test [1] is 27.2%; in test [2], 87.7%; in test [3] it was -80.9% (active); in test [4], -74.5% (active); in test [5], -49.4% (active); in test [6] it was -70.4% (active). Moreover, the figures for the growth in test [7] and in test [8] were -84.6% (active) and -76.7% (active), respectively.

As to `CCOC(=O)/C(C#N)=C\Nc1ccc2ncnc(Nc3ccc(Cl)cc3Cl)c2c1`, the growth was 58.6% in test [1]; 89.6% in test [2]; 75.7% in test [3]; 100% in test [4]; 87.6% in test [5]; 92.9% in test [6]. Besides, the growth is 119% in test [7] and 79.1% in test [8].

For `COc1ccc2sc3c(NCCO)nc4ccccc4c3c(=O)c2c1`, the growth in test [1] is 88.5%; in test [2] it was 100%; in test [3] it was 106%; in test [4] it was 101%; in test [5], 47%; in test [6], 92.7%. Also, the growth is 115% in test [7] and 89% in test [8].

As for `CCCCC[C@H](O)C/C=C1/C(=O)C=C[C@@H]1C/C=C\CCCC(=O)OC`, the growth in test [1] was 69.3%; in test [2], 35.3%; in test [3], -9.31% (active); in test [4], 16.1%; in test [5], 18.6%; in test [6] it was 13%. Moreover, the values for the growth in test [7] and in test [8] were 77.8% and 16.5%, respectively.

For `Cc1cc(Cl)ccc1NS(=O)(=O)c1ccc(-c2cnc(C3CC3)o2)cc1`, the growth is 49.6% in test [1]; 11.5% in test [2]; -36.4% (active) in test [3]; 21.9% in test [4]; 12.7% in test [5]; 12.9% in test [6]. The growth in test [7] was 15.9%; in test [8], 15.5%.

As for `COc1cccc(Oc2ccccc2NC(=O)CNC(=O)c2cccc3ccccc23)c1`, the growth was 62.3% [5 µM] in test [1]; 50.7% [5 µM] in test [2]; -20.5% [5 µM] (active) in test [3]; 22.4% [5 µM] in test [4]; 20.5% [5 µM] in test [5]; 3.51% [5 µM] (active) in test [6]. Moreover, the growth in test [7] was 25.5% [5 µM]; in test [8], 13.5% [5 µM].

Turning to `COc1nc2ccc(C)cc2cc1-c1nc2c(cnn2-c2ccc(Br)cc2)c(=O)[nH]1`, the growth in test [1] was 58.3%; in test [2], 91.2%; in test [3] it was -27.1% (active); in test [4], 28.6%; in test [5], 21.8%; in test [6], 13.7%. Also, the growth in test [7] is 88.4%; in test [8], 25%.

Consider `Cc1ccc(-c2nc(N3CCN(C(=O)c4ccc(OC(F)(F)F)cc4)CC3)c3ccccc3n2)cc1`, for which the growth in test [1] was 61.7%; in test [2], 91.9%; in test [3], 92.5%; in test [4], 97%; in test [5], 92.9%; in test [6] it was 85.3%. For the same compound, the growth in test [7] was 97.1%; in test [8] it was 93%.
